Results from PubChem BioAssay (NCATS).
Inconclusive results are not listed. Where a call stands in place of a potency, no number is given. Activity calls are given as the source filed them. Calls follow the shape of the dose curve; as a rule, active = well fitted inhibition curve with a large enough effect; inconclusive = small, poorly fitted or top-dose-only effect; inactive = flat fitted curve, though single readings scatter.

Test: P-glycoprotein substrates identified in KB-8-5-11 adenocarcinoma cell line, qHTS therapeutic library screen (AID 1346987); also: nearly all actives have a fitted effect of over 65% in size
Conditions: KB-8-5-11 (P-gp overexpressing) viability, CellTiter-Glo, 72 h; series mostly up to 44.5 µM
Summary of the method: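 Human cervical adenocarcinoma KB-8-5-11 cells, selected in colchicine to over-express P-gp and assayed without it, were exposed for 72 h to titrated compounds. An ATP-based luminescent viability signal gave AC50.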

Structure (SMILES)	Potency	outcome	activity change, negative = cytotoxicity
COc1c(C)c(OCC(O)C(C)(C)O)cc2c1CNC2=O (stereo unspecified)	inactive	–	–
C[C@@H](NC(=O)c1cc(C(=O)N[C@@H](Cc2ccccc2)[C@H](O)CNC2CC2)cc(N(C)S(C)(=O)=O)c1)c1ccccc1	inactive	–	–
COc1c2ccoc2nc2c(OC)c(O[C@@H]3O[C@@H](C)[C@H](O)[C@@H](O[C@@H]4O[C@H](CO)[C@@H](O)[C@H](O)[C@H]4O)[C@H]3OC(C)=O)ccc12	inactive	–	–
C/C1=C\CC[C@]2(C)O[C@H]2C(=O)c2c(C)coc2C1	inactive	–	–
O=C(CCc1ccccc1)c1c(O)c([C@@H]2O[C@H](CO)[C@@H](O)[C@H](O)[C@H]2O)c(O)c([C@@H]2O[C@H](CO)[C@@H](O)[C@H](O)[C@H]2O)c1O	inactive	–	–
O=C(OC[C@H]1O[C@H](O[C@]2(CO)O[C@H](CO)[C@@H](O)[C@@H]2O)[C@H](O)[C@@H](O)[C@@H]1O)c1ccc(O)cc1	inactive	–	–
COc1cccc(OC)c1-c1ccc(C[C@H](NC(=O)c2c(Cl)cccc2Cl)C(=O)O)cc1	inactive	–	–
CC1(C)CC[C@]2(C(=O)O)CC[C@]3(C)C(=CCC4[C@@]5(C)C(=O)C[C@H](O)[C@@](C)(CO)C5CC[C@]43C)[C@@H]2C1 (stereo partly specified)	inactive	–	–
C/C(=C/CO)CC[C@H]1[C@]2(C)C[C@H](O)CC(C)(C)[C@H]2CC[C@]1(C)O	inactive	–	–
CCCCC(=O)N1c2ccccc2NC2=C(C(=O)CCC2)C1c1ccccc1Cl (stereo unspecified)	inactive	–	–
C=C1CC2C3(C)C=CC(=O)OC(C)(C)C3CC(OC(C)=O)C2(C)C2C(=O)OC(C)C(=O)C12C (stereo unspecified)	inactive	–	–
C[C@@H]1C[C@@H](O)[C@@]2(CO)C(CO)=CCC[C@@H]2[C@@]12C[C@@H](c1ccoc1)OC2=O	inactive	–	–
CC1C2=CC(=O)OC2(O)CC2C1C(OC(=O)c1ccccc1)C(OC(=O)c1ccccc1)C1(O)C2(C)CCC(O)C1(C)C(=O)O (stereo unspecified)	inactive	–	–
O=C(O)c1ccnc2cc(-c3nc4ccccc4n3CCN3CCCCC3)sc12	inactive	–	–
CC[C@H]1OC(=O)[C@H](C)C(=O)[C@H](C)[C@@H](OC2O[C@H](C)C[C@H](N(C)C)[C@H]2O)[C@@H](C)C[C@@H](C)C(=O)/C=C/[C@]1(C)O (stereo partly specified)	inactive	–	–
COc1cc(Cc2cnc(N)nc2N)c(C(C)C)cc1OC	inactive	–	–

Structure (SMILES)	Potency	outcome	activity change, negative = cytotoxicity
C=C1CC23CC1CCC2C12OC(=O)C(C)(C(O)CC1O)C2C3C(=O)O (stereo unspecified)	inactive	–	–
O=C1C[C@@]2(C(=O)N1)C(=O)N(Cc1ccc(Br)cc1F)C(=O)c1cccn12	inactive	–	–
C=C1C(O)CCC2(C)CC3(OC)OC(=O)C(C)=C3CC12 (stereo unspecified)	inactive	–	–
CC1CC(=O)[C@]2(O)C(C(=O)OCCc3ccc(O)c(O)c3)=CO[C@@H](O[C@@H]3O[C@H](CO)[C@@H](O)[C@H](O)[C@H]3O)[C@H]12 (stereo partly specified)	inactive	–	–
C=C1CC2C(C)(CCC(=O)O)C(C(C)(C)O)CCC2(C)C2(C(=O)OC)C(=O)C(C)(O)C(=O)C12C (stereo unspecified)	inactive	–	–
C[C@H]1CCN2C[C@]34C[C@@]5(C(=O)Nc6c5ccc5c6OC=CC(C)(C)O5)C(C)(C)C3C[C@]12C(=O)N4C (stereo partly specified)	inactive	–	–
C[C@@H]1O[C@@H](O[C@H]2[C@H](O)[C@@H](O)[C@H](OC(=O)[C@]34CCC(C)(C)C[C@H]3C3=CCC5[C@@]6(C)CC[C@H](O[C@@H]7O[C@H](C(=O)O)[C@@H](O)[C@H](O)[C@H]7O)C(C)(C)C6CC[C@@]5(C)[C@]3(C)CC4)O[C@@H]2CO)[C@H](O)[C@H](O)[C@H]1O (stereo partly specified)	–	inactive [at 9.29 µM]	–
CC1=C2C[C@@]3(C)C(CCC[C@@H]3C)C(O)C2(O)OC1=O (stereo partly specified)	inactive	–	–
O=C(Cc1ccccc1)OC[C@H]1O[C@H](O[C@H]2O[C@H](CO)[C@@H](O)[C@H](O)[C@H]2O)[C@H](O)[C@@H](O)[C@@H]1O	inactive	–	–
COc1ccc(S(=O)(=O)Nc2nc(-c3cccc([N+](=O)[O-])c3)cs2)cc1OC	inactive	–	–
C/C(=C\CCC(C)(C)O)CCO[C@@H]1O[C@H](CO[C@@H]2O[C@@H](C)[C@H](O)[C@@H](O)[C@H]2O)[C@@H](O)[C@H](O)[C@H]1O	inactive	–	–
CC1=CC2=C(C)C(=O)C(C)(O)C(O)C2CO1 (stereo unspecified)	inactive	–	–
Oc1ccc2c(-c3c(-c4ccccn4)nn4c3CCC4)ccnc2c1	inactive	–	–
CC1=C2C[C@@]3(C)[C@@H](CCC[C@@H]3C)C[C@@]2(O)OC1=O	inactive	–	–
C[C@@H]1CC[C@]2(C(=O)O[C@@H]3O[C@H](CO[C@@H]4O[C@H](CO)[C@@H](O[C@@H]5O[C@@H](C)[C@H](O)[C@@H](O)[C@H]5O)[C@H](O)[C@H]4O)[C@@H](O)[C@H](O)[C@H]3O)CC[C@]3(C)C(=CCC4[C@@]5(C)C[C@@H](O)[C@H](O)[C@@](C)(CO)C5CC[C@]43C)C2[C@H]1C (stereo partly specified)	–	–	2.95% [at 9.29 µM] (inactive)
